{"source": "paper PMC12864922", "about": "“TDP-43 directly inhibits mRNA accumulation in neurites through modulation of mRNA stability”", "binders": {"B1": {"name": "ENSMUSG00000022095.3|Fam160b2|123:127 (ssRNA)", "RNA": "GGGAGUUCUACAGUCCGACGAUCGCUUCGAUAUCCGCAUGCUAAAGGAGCUGGCUGCCAUUGCGUUUGUCAAGUUUCCCCCACACGGUCCUUACCUGAACUUCUCUCCACCUCCAGAAGGGCAAGUCUGAGCCAGGAGCAUGACGGGUGGGGGAAGAUUCCUGCCACACAACUUCUGCCCACGGGCAGUCUCCUGCCUGGCCAUGCUGCCACUCUGUCCUCCAUGCCGGGGACUUCAGCUGCAGGACACCUCACCUGUUGACCCCACGAGCUGAGGUUUCAAGGAGGUGCUGGCUCCUAAGGCCUCUUGCGGUCGCACUAGUGUGGAAUUCUCGGGUGUCAAGG"}, "B2": {"name": "ENSMUSG00000004113.146|Cacna1b|6:10;184:188;241:245;249:253 (ssRNA)", "RNA": "GGGAGUUCUACAGUCCGACGAUCGCUUCGAUAUCCGCAUGCUACACAUCAUACUAGAGAUGCGCUCAAGGGCCUGCCUUUCACCUACACUGUCACCAUAACAGGGACCAAAUCUGGAGGAUGUCCUUGCUGUUGAUUCUGGUUUUCAGUCACAACACUUUCACUGUUUGUCAUUUCUAUGUAGUUGAUCUAGAAAAAGCAGAAAUCAAAACAGGAAAGGAAAUGUUACACAAACUUUAAAAAAAAAGUCAACAUGUAGGAAGGUCUCCAUUUUGCAUUGUUUCACACACUUCAUACCAAUGUUCUCUUGCGGUCGCACUAGUGUGGAAUUCUCGGGUGUCAAGG"}, "B3": {"name": "ENSMUSG00000031028.47|Tub (ssRNA)", "RNA": "GGGAGUUCUACAGUCCGACGAUCGCUUCGAUAUCCGCAUGCUACUGAAGCAGGGGGGACAGCAAAUGGGUAUGACAGGAGAAGAAUAUUUCUGUGCCCCAAGGUCAACACACAUGCCCAGUCCUGGGUCAGUCCCCUGCUGCAGUGGUGUUAUCACACCGGAAAGCCUCUUCACCUGGAGGUACAGAGGGAGAGGAAGCACAAGCCUGGCUGCUGUGGCUCAGCCAUCCACUCAGCCUACGAGUCAGAGACAGUGGGUGUCCCGGGAAGCAGGGGUACAGUGAGUGUGUGUGUAUGUACAGGGCUCUUGCGGUCGCACUAGUGUGGAAUUCUCGGGUGUCAAGG"}, "B4": {"name": "ENSMUSG00000043670.69|Diras1 (ssRNA)", "RNA": "GGGAGUUCUACAGUCCGACGAUCGCUUCGAUAUCCGCAUGCUACCAUUCUAUCUGCACCCCACAACCACACACUGGAGGUUUGAUCCCUGUGGAUCUGAAAACAGGGACCUGGCUAAGGAACUGCUCAUCCCAGUCAGGCCCAGAGAGGUUACCUUGCCUCUCCAUCUCUGUCCCUGUGUGCCCAGCCAUGCCCACUGUCCCUGUCCCUCACAUUCUAUCACUGUGACCUCUGGGGAGUGCCCAUUGACCUCAUCUUCCUUCACUAAUAUCUUAUUUCUUUCACCUGAUCCUGUCCUUUCCCCCUCUUGCGGUCGCACUAGUGUGGAAUUCUCGGGUGUCAAGG"}, "B5": {"name": "ENSMUSG00000004113.290|Cacna1b (ssRNA)", "RNA": "GGGAGUUCUACAGUCCGACGAUCGCUUCGAUAUCCGCAUGCUACAGGAAGGUGUUCAGUGUGCACAGAUAGCUGGGAGGCCACGAGAGAAAGGUUGCACACAGACAGGCAGGCACUCCUUGGUGUGGUCUCUCUGUUUUGAAACUUCUGAUGACUUCUUGGUGGCUUGUUGUCUUCUACCCCAUGUUUCUCACAGGAUCUGUGUGUGUGUGUGUGUGUGUGUGUGUGUGUGUGUGUGUGUGUGUUAGCAUGUGUGUAUUAGCGUGUGUGAGUGUGUGAGCAUGCACGAGUCAUAGGAGAUGCACUCUUGCGGUCGCACUAGUGUGGAAUUCUCGGGUGUCAAGG"}, "B6": {"name": "ENSMUSG00000004113.305|Cacna1b (ssRNA)", "RNA": "GGGAGUUCUACAGUCCGACGAUCGCUUCGAUAUCCGCAUGCUAUGUUUUGAAACUUCUGAUGACUUCUUGGUGGCUUGUUGUCUUCUACCCCAUGUUUCUCACAGGAUCUGUGUGUGUGUGUGUGUGUGUGUGUGUGUGUGUGUGUGUGUGUGUUAGCAUGUGUGUAUUAGCGUGUGUGAGUGUGUGAGCAUGCACGAGUCAUAGGAGAUGCAGGUGUAUGUGUGUGGUGUGCAUAUGUGUAUGUGUGUGUGUGUGUGUGUGUGUGUAGGUGUGUUCAGCAAGUGGCUAUUGUCAACCAUAGGCUCUUGCGGUCGCACUAGUGUGGAAUUCUCGGGUGUCAAGG"}, "B7": {"name": "ENSMUSG00000004113.303|Cacna1b (ssRNA)", "RNA": "GGGAGUUCUACAGUCCGACGAUCGCUUCGAUAUCCGCAUGCUAGUGUGGUCUCUCUGUUUUGAAACUUCUGAUGACUUCUUGGUGGCUUGUUGUCUUCUACCCCAUGUUUCUCACAGGAUCUGUGUGUGUGUGUGUGUGUGUGUGUGUGUGUGUGUGUGUGUGUGUUAGCAUGUGUGUAUUAGCGUGUGUGAGUGUGUGAGCAUGCACGAGUCAUAGGAGAUGCAGGUGUAUGUGUGUGGUGUGCAUAUGUGUAUGUGUGUGUGUGUGUGUGUGUGUGUAGGUGUGUUCAGCAAGUGGCUAUUCUCUUGCGGUCGCACUAGUGUGGAAUUCUCGGGUGUCAAGG"}, "B8": {"name": "ENSMUSG00000004113.293|Cacna1b (ssRNA)", "RNA": "GGGAGUUCUACAGUCCGACGAUCGCUUCGAUAUCCGCAUGCUAGCACAGAUAGCUGGGAGGCCACGAGAGAAAGGUUGCACACAGACAGGCAGGCACUCCUUGGUGUGGUCUCUCUGUUUUGAAACUUCUGAUGACUUCUUGGUGGCUUGUUGUCUUCUACCCCAUGUUUCUCACAGGAUCUGUGUGUGUGUGUGUGUGUGUGUGUGUGUGUGUGUGUGUGUGUGUUAGCAUGUGUGUAUUAGCGUGUGUGAGUGUGUGAGCAUGCACGAGUCAUAGGAGAUGCAGGUGUAUGUGUGUGGUGUCUCUUGCGGUCGCACUAGUGUGGAAUUCUCGGGUGUCAAGG"}, "B9": {"name": "ENSMUSG00000004113.302|Cacna1b (ssRNA)", "RNA": "GGGAGUUCUACAGUCCGACGAUCGCUUCGAUAUCCGCAUGCUAUCCUUGGUGUGGUCUCUCUGUUUUGAAACUUCUGAUGACUUCUUGGUGGCUUGUUGUCUUCUACCCCAUGUUUCUCACAGGAUCUGUGUGUGUGUGUGUGUGUGUGUGUGUGUGUGUGUGUGUGUGUGUUAGCAUGUGUGUAUUAGCGUGUGUGAGUGUGUGAGCAUGCACGAGUCAUAGGAGAUGCAGGUGUAUGUGUGUGGUGUGCAUAUGUGUAUGUGUGUGUGUGUGUGUGUGUGUGUAGGUGUGUUCAGCAAGUGCUCUUGCGGUCGCACUAGUGUGGAAUUCUCGGGUGUCAAGG"}, "B10": {"name": "ENSMUSG00000004113.295|Cacna1b (ssRNA)", "RNA": "GGGAGUUCUACAGUCCGACGAUCGCUUCGAUAUCCGCAUGCUAGGGAGGCCACGAGAGAAAGGUUGCACACAGACAGGCAGGCACUCCUUGGUGUGGUCUCUCUGUUUUGAAACUUCUGAUGACUUCUUGGUGGCUUGUUGUCUUCUACCCCAUGUUUCUCACAGGAUCUGUGUGUGUGUGUGUGUGUGUGUGUGUGUGUGUGUGUGUGUGUGUUAGCAUGUGUGUAUUAGCGUGUGUGAGUGUGUGAGCAUGCACGAGUCAUAGGAGAUGCAGGUGUAUGUGUGUGGUGUGCAUAUGUGUAUCUCUUGCGGUCGCACUAGUGUGGAAUUCUCGGGUGUCAAGG"}, "B11": {"name": "ENSMUSG00000004113.291|Cacna1b (ssRNA)", "RNA": "GGGAGUUCUACAGUCCGACGAUCGCUUCGAUAUCCGCAUGCUAGGUGUUCAGUGUGCACAGAUAGCUGGGAGGCCACGAGAGAAAGGUUGCACACAGACAGGCAGGCACUCCUUGGUGUGGUCUCUCUGUUUUGAAACUUCUGAUGACUUCUUGGUGGCUUGUUGUCUUCUACCCCAUGUUUCUCACAGGAUCUGUGUGUGUGUGUGUGUGUGUGUGUGUGUGUGUGUGUGUGUGUGUUAGCAUGUGUGUAUUAGCGUGUGUGAGUGUGUGAGCAUGCACGAGUCAUAGGAGAUGCAGGUGUACUCUUGCGGUCGCACUAGUGUGGAAUUCUCGGGUGUCAAGG"}, "B12": {"name": "ENSMUSG00000004113.292|Cacna1b (ssRNA)", "RNA": "GGGAGUUCUACAGUCCGACGAUCGCUUCGAUAUCCGCAUGCUACAGUGUGCACAGAUAGCUGGGAGGCCACGAGAGAAAGGUUGCACACAGACAGGCAGGCACUCCUUGGUGUGGUCUCUCUGUUUUGAAACUUCUGAUGACUUCUUGGUGGCUUGUUGUCUUCUACCCCAUGUUUCUCACAGGAUCUGUGUGUGUGUGUGUGUGUGUGUGUGUGUGUGUGUGUGUGUGUGUUAGCAUGUGUGUAUUAGCGUGUGUGAGUGUGUGAGCAUGCACGAGUCAUAGGAGAUGCAGGUGUAUGUGUGCUCUUGCGGUCGCACUAGUGUGGAAUUCUCGGGUGUCAAGG"}, "B13": {"name": "ENSMUSG00000004113.294|Cacna1b (ssRNA)", "RNA": "GGGAGUUCUACAGUCCGACGAUCGCUUCGAUAUCCGCAUGCUAAUAGCUGGGAGGCCACGAGAGAAAGGUUGCACACAGACAGGCAGGCACUCCUUGGUGUGGUCUCUCUGUUUUGAAACUUCUGAUGACUUCUUGGUGGCUUGUUGUCUUCUACCCCAUGUUUCUCACAGGAUCUGUGUGUGUGUGUGUGUGUGUGUGUGUGUGUGUGUGUGUGUGUGUUAGCAUGUGUGUAUUAGCGUGUGUGAGUGUGUGAGCAUGCACGAGUCAUAGGAGAUGCAGGUGUAUGUGUGUGGUGUGCAUAUCUCUUGCGGUCGCACUAGUGUGGAAUUCUCGGGUGUCAAGG"}}, "note": "In all, about 9,900 sequences were measured (“r (bound/input frequency ratio)”: median about 0.7, highest 2% from about 6.5 on). This is one part of a sample in which the highest values are shown more often than they occur.", "data": [{"target": "TDP-43 (Homo sapiens, UniProt Q13148 1-414)", "sequence (Q13148 whole entry)": "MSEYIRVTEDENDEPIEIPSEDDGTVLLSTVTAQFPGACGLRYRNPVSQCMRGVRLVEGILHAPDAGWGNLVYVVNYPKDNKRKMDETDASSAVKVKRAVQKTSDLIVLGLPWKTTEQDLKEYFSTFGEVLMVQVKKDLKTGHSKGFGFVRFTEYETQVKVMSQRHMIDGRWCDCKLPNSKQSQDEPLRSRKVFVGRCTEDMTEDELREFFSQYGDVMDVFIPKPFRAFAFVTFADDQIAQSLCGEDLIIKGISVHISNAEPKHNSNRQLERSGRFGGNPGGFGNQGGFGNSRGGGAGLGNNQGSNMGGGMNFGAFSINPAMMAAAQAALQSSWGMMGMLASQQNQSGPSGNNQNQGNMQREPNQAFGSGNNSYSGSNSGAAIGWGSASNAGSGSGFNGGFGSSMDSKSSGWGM", "test": "RNA Bind-n-Seq with designed 260-mer pool; 25 mM Tris-HCl, 150 mM KCl, 3 mM MgCl2, BSA (printed 500 mg/mL), 20 units/mL SUPERase IN; pH not stated; 500 nM RNA pool, 1 h, 4 C; TDP-43 5, 50, 500 nM; high values mean tight binding", "details": "protein: recombinant; tags: SBP (GST cleaved off with PreScission; pGEX-GST-SBP)", "in_short": "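An in vitro-transcribed pool of 260-nt 3′ UTR oligos (500 nM) was incubated for 1 h at 4 °C with recombinant SBP-tagged TDP-43 at 5, 50 or 500 nM held on streptavidin beads. The buffer contained 25 mM Tris-HCl, 150 mM KCl, 3 mM MgCl2, BSA and SUPERase IN. Biotin-eluted bound RNA was sequenced, and binding, R, is each oligo's normalized read abundance in the bound sample over that in input.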", "values": [{"binder": "B1", "binding signal": "0.205 R (bound/input frequency ratio)"}, {"binder": "B2", "binding signal": "0.13 R (bound/input frequency ratio)"}, {"binder": "B3", "binding signal": "2.21 R (bound/input frequency ratio)"}, {"binder": "B4", "binding signal": "2.12 R (bound/input frequency ratio)"}, {"binder": "B5", "binding signal": "5.7 R (bound/input frequency ratio)"}, {"binder": "B6", "binding signal": "4.07 R (bound/input frequency ratio)"}, {"binder": "B7", "binding signal": "5.04 R (bound/input frequency ratio)"}, {"binder": "B8", "binding signal": "5.22 R (bound/input frequency ratio)"}, {"binder": "B9", "binding signal": "8.59 R (bound/input frequency ratio)"}, {"binder": "B10", "binding signal": "5.7 R (bound/input frequency ratio)"}, {"binder": "B11", "binding signal": "5.2 R (bound/input frequency ratio)"}, {"binder": "B12", "binding signal": "6.93 R (bound/input frequency ratio)"}, {"binder": "B13", "binding signal": "6.88 R (bound/input frequency ratio)"}]}]}
